Hit rate of the full screen: of about 360,000 compounds, about 11,000 (3.1%) were called active. The list comes from a sample in which actives are over-represented; it also holds similar structures and randomly drawn compounds. Unmarked numbers belong to inactive results. No stated cut-off is given here; in the data, active means activity change below about -30%; inactive means the rest.
target: D(1A) dopamine receptor (Homo sapiens) (UniProt P21728); assay: Antagonist of Human D 1 Dopamine Receptor: qHTS; conditions: HEK293 TREx D1 cells, calcium flux, dopamine EC80; at 10 µM; active compounds read low
Procedure, shortened: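 Using tetracycline-induced force-coupled D1 Hek293 cells and a calcium dye, signals were followed for 180 s after compound, then for 180 s after EC80 dopamine, to detect inhibitors.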
On the % scale 0 is the no-effect control and ±100 the full control effect.

Sequence of D(1A) dopamine receptor (Homo sapiens) (P21728 whole entry, looked up): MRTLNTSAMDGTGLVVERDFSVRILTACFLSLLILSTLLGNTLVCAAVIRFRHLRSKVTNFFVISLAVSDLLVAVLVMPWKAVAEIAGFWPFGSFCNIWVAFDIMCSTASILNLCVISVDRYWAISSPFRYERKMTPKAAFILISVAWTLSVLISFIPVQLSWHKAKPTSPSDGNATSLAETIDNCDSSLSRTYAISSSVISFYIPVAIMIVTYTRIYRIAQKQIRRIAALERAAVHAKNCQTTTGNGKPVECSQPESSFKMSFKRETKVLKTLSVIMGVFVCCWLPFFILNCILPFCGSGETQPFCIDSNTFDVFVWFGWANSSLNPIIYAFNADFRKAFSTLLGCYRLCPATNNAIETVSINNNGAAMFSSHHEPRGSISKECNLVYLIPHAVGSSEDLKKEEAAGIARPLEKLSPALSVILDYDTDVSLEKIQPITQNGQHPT

Compared with `Cc1nn(-c2ccc(N3CCCCC3)nn2)c(C)c1CCC(=O)NCc1ccccc1F`, `COc1ccc(CNC(=O)CCc2c(C)nn(-c3ccc(N4CCCC4)nn3)c2C)cc1` is higher in activity change, negative = inhibition: -7.94% for the first, 8.22% for the second.

Compared with `Cc1cccc(OCCSc2nc3ccccc3n2CC(=O)N2CCCCC2)c1C`, `O=C(CSc1nc2ccccc2nc1Cc1ccccc1)N1CCCCC1` is higher in activity change, negative = inhibition: -17.2% for the first, -12.3% for the second.

Going from `O=C(OCC(=O)N1CCc2ccccc21)c1ccc([N+](=O)[O-])cc1` to `COc1ccc(C(CNC(=O)COc2ccc([N+](=O)[O-])cc2)N2CCCCC2)cc1` (centres undefined), the activity change, negative = inhibition rises from -13% to 6.98%.

Compared with `O=C(NCC(c1cccnc1)N1CCc2ccccc21)c1cccc(C(F)(F)F)c1` (centres undefined), `Cc1ccc(-c2nn3c(=O)cc(CN4CCN(C(=O)Nc5cccc(C(F)(F)F)c5)CC4)nc3s2)cc1` is higher in activity change, negative = inhibition: 4.34% for the first, 4.59% for the second.

First: Cc1ccc2oc3c(c(=O)c2c1)C(c1ccc([N+](=O)[O-])cc1)N(CCCN1CCOCC1)C3=O (centres undefined)
Second: O=C(Nc1cc(-c2nc3ccccc3o2)ccc1Cl)c1cc([N+](=O)[O-])ccc1N1CCOCC1
The activity change, negative = inhibition of the first is lower: -8.02% for the first, -2.21% for the second.

Going from `Cc1ccc(C)c(N2CCN(C(=O)CN3C(=O)COc4ccc(S(=O)(=O)N5CCCCCC5)cc43)CC2)c1` to `O=C(CN1C(=O)COc2ccc(S(=O)(=O)N3CCOCC3)cc21)N1CCN(c2cccc(Cl)c2)CC1`, the activity change, negative = inhibition falls from -0.74% to -5.01%.

Going from `Cc1ccccc1-c1n[nH]c(=S)n1/N=C/c1ccc(-c2ccccc2Br)o1` to `Cc1ccsc1/C=N/n1c(=S)[nH]nc(C)c1=O`, the activity change, negative = inhibition rises from -0.652% to 0.744%.

Compared with `Cc1nn(-c2ccc(F)cc2)c(-n2cccc2)c1C(=O)N1CCN(c2ccccc2)CC1`, `Cc1ccc(-n2nc(C)c(C(=O)O)c2-n2cccc2)cc1` is lower in activity change, negative = inhibition: 21% for the first, -8.13% for the second.

Compared with `CCN(CC)CCNC(=O)c1cc2c(=O)oc3ccc(C)cc3c2s1`, `CCc1ccc2oc(-c3ccc(C)c(NC(=O)/C=C/c4ccco4)c3)nc2c1` is lower in activity change, negative = inhibition: 4.45% for the first, -0.213% for the second.

First: COc1cc(NC(=O)c2ccc(-c3csc(C)n3)cc2)c(OC)cc1Cl
Second: COc1cc(OC)c(NC(=O)c2c3c(nn2C)-c2ccccc2SC3)cc1Cl
The activity change, negative = inhibition of the first is lower: -3.88% for the first, 2.27% for the second.

Compared with `COc1ccc(NC(=O)c2ccc3oc(=O)c(S(=O)(=O)c4ccc(F)cc4)cc3c2)c(OC)c1`, `CCc1ccccc1NC(=O)c1ccc(F)c(S(=O)(=O)NC2CCCCCC2)c1` is lower in activity change, negative = inhibition: 4.65% for the first, -16.4% for the second.

Compared with `Nc1nc(CC(=O)CSc2ccc(Cl)cc2)nc(Nc2ccc(F)cc2)n1`, `Cc1ccccc1Nc1nc(N)nc(COC(=O)CCC(=O)c2ccc(F)cc2)n1` is lower in activity change, negative = inhibition: -8.8% for the first, -23.2% for the second.

Going from `COc1ccccc1-c1cc(C(F)(F)F)nc(S(=O)(=O)CCCC(=O)Nc2cc(C)ccc2O)n1` to `CCOc1ccccc1C(=O)NC1(C(F)(F)F)NC(=O)N(CCc2ccc(OC)c(OC)c2)C1=O` (centres undefined), the activity change, negative = inhibition rises from -0.269% to 12%.

First: CCOC(=O)c1cc2c(=O)n3ccccc3nc2n(CCCOC)c1=NC(=O)C(C)Oc1ccccc1 (centres undefined)
Second: CC1(C)NC(=O)N(CCOc2cccc(Oc3ccccc3)c2)C1=O
The activity change, negative = inhibition of the first is lower: -0.513% for the first, 1.02% for the second.

Compared with `O=S(=O)(NC1CC1)c1ccc2c3c(cccc13)CC2`, `Cc1ccc(S(=O)(=O)N2CCC(C(=O)Nc3cc(C)ccc3C)CC2)cc1` is higher in activity change, negative = inhibition: -23.6% for the first, 7.91% for the second.

First: CCN1CCN(c2ncc3c(n2)CC(c2ccccc2O)CC3=O)CC1 (centres undefined)
Second: CCN(C(=O)Cn1cc(S(=O)(=O)N2CCN(c3ccccc3F)CC2)c2ccccc2c1=O)c1ccc(C)c(C)c1
The activity change, negative = inhibition of the first is higher: 0.271% for the first, -3.49% for the second.

Compared with `CCN(Cc1ccccc1)Cc1c(O)ccc2c(=O)c(-c3ccc(Cl)cc3Cl)coc12`, `Cc1ccc(-c2nnc(Nc3cccc(Br)c3)c3ccccc23)cc1S(=O)(=O)NCC1CCCO1` (centres undefined) is lower in activity change, negative = inhibition: -1.12% for the first, -11.8% for the second.

Compared with `CCOc1ccc(Nc2ncnc3scc(-c4ccc(OC)cc4)c23)cc1`, `COc1ccc(Nc2ncnc3sc(C)cc23)cc1` is lower in activity change, negative = inhibition: 13.2% for the first, -13.7% for the second.

Going from `CCOC(=O)C1CCN(c2nc3c(S(=O)(=O)c4ccc(CC)cc4)nnn3c3ccc(Cl)cc23)CC1` to `CCOC(=O)CSC1=Nc2ccccc2C2=NC(CCC(=O)NCc3ccc(F)cc3)C(=O)N12` (centres undefined), the activity change, negative = inhibition rises from -7.85% to 7.77%.

Compared with `O=C(CN1C(=O)NC2(CCCC2)C1=O)OCCOc1ccc(F)cc1`, `CCOC(=O)N1CCc2c(sc(NCc3cccc(F)c3)c2C(=O)Nc2ccccc2OCC)C1` is lower in activity change, negative = inhibition: -6.87% for the first, -17.6% for the second.

Going from `O=S(=O)(c1ccc2c(c1)OCCCO2)N1CCN(S(=O)(=O)c2c(F)cccc2F)CC1` to `O=S(=O)(NCC1CN(S(=O)(=O)c2ccc3c(c2)OCCO3)C1)c1c(F)cccc1F`, the activity change, negative = inhibition rises from -7.05% to 2.66%.

Going from `CCOC(=O)C1CCCN(C(=O)c2ccc(C)c(S(=O)(=O)N3CCCCC3)c2)C1` (centres undefined) to `CCOC(=O)C1CCCN(C(=O)c2cncc(Br)c2)C1` (centres undefined), the activity change, negative = inhibition falls from -1.15% to -9.23%.

For `O=C1CCCN1C(=O)COc1ccc([N+](=O)[O-])cc1`, the activity change, negative = inhibition was -83.3% (active).
For `S=c1[nH]nc(-c2ccco2)n1/N=C/c1ccc(Br)s1`, the activity change, negative = inhibition was -38.6% (active).
In the case of `Cc1nn(-c2ccccc2)c(-n2cccc2)c1C(=O)O`, the activity change, negative = inhibition is reported as -45.8% (active).
`COc1cc(OC)c(NC(=O)c2nc(-c3ccncc3)no2)cc1Cl` was tested, and the activity change, negative = inhibition was -32.7% (active).
For `Nc1nc(COC(=O)CCC(=O)c2ccc(Cl)cc2)nc(Nc2ccccc2)n1`, the activity change, negative = inhibition was -34.3% (active).
`O=S(=O)(NC1CCCCC1)c1ccc(F)c2ccccc12` was tested, and the activity change, negative = inhibition was -32.8% (active).
With `COC(=O)c1ccc(Nc2ncnc3sccc23)cc1` the activity change, negative = inhibition was -42.9% (active).
With `N#Cc1ccc(OCCN2C(=O)NC3(CCSC3)C2=O)cc1` (centres undefined) the activity change, negative = inhibition was -30.6% (active).
`O=S(=O)(NC1CCN(S(=O)(=O)c2ccc3c(c2)OCCO3)CC1)c1c(F)cccc1F` was tested, and the activity change, negative = inhibition was -30.3% (active).
For `CCOC(=O)C1CCCN(C(=O)c2ccc3c(c2)sc2nc(-c4ccc(CC)cc4)cn23)C1` (centres undefined), the activity change, negative = inhibition was -33% (active).
